Screening data as filed in PubChem BioAssay.
A selection: hits, their analogues and other compounds. The true share with any hit is near 13%.
Pf growth 48h: Primary qHTS for delayed death inhibitors of the malarial parasite plastid, 48 hour incubation; P. falciparum luciferase growth in erythrocytes, 48 h; Potency, µM (series often up to 28.7 µM), actives largely listed as inhibitors; 5.9% of 310,000 active; AID 504832, 2011
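Luciferase-expressing parasites in RBCs, 2% Hct / 0.1% parasitemia final; RPMI 1640 + 0.5% Albumax; 37 C, 5% CO2, one generation; luminescence read-out, lower signal = inhibition.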
HCV inhibitor: qHTS Assay for Inhibitors of Hepatitis C Virus (HCV) | Huh7.5.1 HCVcc-Cre infection, luciferase reporter, 44 h | Potency, µM (series often up to 41.8 µM), usual class: inhibitors | 3.4% of 340,000 active | AID 651820, 2012
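Compounds are dispensed onto cells plated 4 h earlier at 1,000 per well, with HCVcc-Cre virus (about 0.5 moi) added next. Following 44 h of culture, luminescent signal is measured for 15 sec after 15 min with substrate at room temperature.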
Pf growth 96h: Primary qHTS for delayed death inhibitors of the malarial parasite plastid, 96 hour incubation | P. falciparum luciferase reporter growth, 96 h | Potency, µM (series often up to 28.7 µM), hits mostly inhibitors | 6.9% of 320,000 active
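Infected RBCs, 2% Hct / 0.05% parasitemia final; luciferase-reporter P. falciparum; cpd 96 h, 37 C, 5% CO2; luciferase detection reagent; luminescence.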
HCMV inh: qHTS Assay for inhibitors of the human cytomegalovirus (HCMV); HFF cells, HCMV-luciferase reporter, 72 h; active compounds read low; AID 1259415, 2018; 4.5% of 410,000 active; activity change, negative = inhibition, % at 57.5 µM; in the data active = activity change below about -60%; inconclusive = no clear call, values can overlap the other calls; inactive = above about -39%
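Screen run at 2 compound doses on HFFs infected with reporter HCMV, MOI 1 PFU/cell. Luciferase activity from cell lysates at 72 h post infection gave inhibition relative to buffer-only and Salinomycin wells.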
Large screens that a line does not name were inactive; ! = a repeat was not active. Unless noted, calls come from the whole dose curve; as a rule, active = well fitted inhibition curve with a large enough effect; inconclusive = small, poorly fitted or top-dose-only effect, or another doubt; inactive = no such curve, though single readings can be large or run the other way.

Clc1ccc(SCc2cc(N3CCOCC3)nc(-c3ccccn3)n2)cc1	Pf growth 48h inconclusive, HCV inhibitor 8.9µM, Pf growth 96h inconclusive, HCMV inh -92
CCCCN(CC)CCCNC(=O)c1cn(CC)c2ccc(S(=O)(=O)N3CCc4ccccc4C3)cc2c1=O	Pf growth 48h inconclusive, HCV inhibitor inconclusive, Pf growth 96h inconclusive, HCMV inh -60!
COc1ccc(S(=O)(=O)NCCS(=O)(=O)N2CCN(c3ccccc3F)CC2)cc1	none (no result: Pf growth 48h, HCV inhibitor, Pf growth 96h)
COc1cc([N+](=O)[O-])ccc1NC(=O)Nc1cnccn1	HCV inhibitor inconclusive, HCMV inh -61
O=C(CSc1nc(O)cc(=O)n1-c1ccccc1)NC1CCCCC1	Pf growth 48h 2.6µM (no result: Pf growth 96h)
CC(=O)N1CCN(Cc2nc3cc(NC(=O)Cn4nc(C)c5ccccc5c4=O)ccc3n2C)CC1	none (no result: Pf growth 48h)
CCN(CC)c1ccc(NS(=O)(=O)c2ccc(-c3coc(C)n3)cc2)c(C)c1	none (no result: Pf growth 48h, HCV inhibitor, Pf growth 96h)
COc1ccc(-n2c(Cc3cccn3C)nnc2SCC(=O)NCc2ccccc2Cl)cc1	Pf growth 48h 9.28µM, Pf growth 96h 11.7µM
CCCCN(C)CCCNC(=O)c1cn(CC)c2ccc(S(=O)(=O)N3CCc4ccccc4C3)cc2c1=O	Pf growth 48h inconclusive, HCV inhibitor inconclusive, HCMV inh -68!
CCCOc1ccc(C(=O)Nc2ccc3nn(-c4ccc(OC)c(Cl)c4)nc3c2)cc1	none (no result: Pf growth 48h, HCV inhibitor, Pf growth 96h)
CCOc1ccc(C(=O)Nc2ccc3nc(SCC(=O)N4CCOCC4)sc3c2)cc1	none (no result: Pf growth 48h, HCV inhibitor, Pf growth 96h)
CN(Cc1nccs1)C(=O)c1cc(COc2cccc3cnccc23)on1	HCV inhibitor 6.31µM, Pf growth 96h inconclusive, HCMV inh -75.3
Cc1ccc(-c2nnn(CC(=O)N(CC3CCCO3)C(C(=O)NC3CCCC3)c3ccc(F)cc3)n2)o1 (stereo unspecified)	Pf growth 48h 11.7µM (no result: Pf growth 96h)
O=C(CC12CC3CC(CC(C3)C1)C2)NC(=S)NCc1ccco1	Pf growth 48h 13µM, HCV inhibitor inconclusive, Pf growth 96h inconclusive
CC(=O)C1=C(O)C(=O)N(c2ccc(Br)cn2)C1c1cccc([N+](=O)[O-])c1 (stereo unspecified)	Pf growth 96h inconclusive, HCMV inh -105
CCOc1cccc(N2C(=O)CC(N3CCN(c4nc5ccccc5s4)CC3)C2=O)c1 (stereo unspecified)	Pf growth 48h inconclusive, Pf growth 96h inconclusive
COCCN=C1Sc2nc3cc(C)c(C)cc3cc2CN1Cc1cccs1	Pf growth 48h 10.4µM, Pf growth 96h inconclusive
CC(C)CN1CCN(Cc2cc3ccccc3[nH]2)CC1CCO (stereo unspecified)	Pf growth 48h inconclusive, Pf growth 96h inconclusive
Cc1c(O)c2c3c(cccc3c1O)C(=O)N(c1ccccc1)C2=O	Pf growth 48h inconclusive, HCV inhibitor inconclusive, Pf growth 96h 10µM, HCMV inh inconclusive
CCC(=O)Nc1ccc2c(c1)Cc1cc(NC(=O)CC)ccc1-2	none
CC(C)c1cc(C(=O)NC2CCCc3c2cnn3-c2ccccc2F)no1 (stereo unspecified)	HCV inhibitor 11.2µM, HCMV inh -88.1
COc1ccc(C2=NN3C(C2)c2ccccc2OC3c2cccs2)cc1 (stereo unspecified)	HCV inhibitor inconclusive, Pf growth 96h inconclusive
CCCOc1ccc(NC(=O)CC2C(=O)N(Cc3ccccc3)C(=S)N2Cc2cccs2)cc1 (stereo unspecified)	Pf growth 48h inconclusive, HCV inhibitor inconclusive, Pf growth 96h inconclusive
CCn1cc(C(=O)NCc2ccco2)c(=O)c2cc(S(=O)(=O)N3CCc4ccccc4C3)ccc21	Pf growth 48h 9.3µM, Pf growth 96h 5.2µM
COc1cccc(NC(=O)c2oc3ccccc3c2NC(=O)c2ccccc2C)c1	none (no result: Pf growth 48h, HCV inhibitor, Pf growth 96h)
Cc1ccc(OCC(=O)OC2=C(C(=O)c3ccccc3)N(C)S(=O)(=O)c3ccccc32)cc1	none (no result: Pf growth 48h, HCV inhibitor, Pf growth 96h)
COC(=O)CNC(c1ccccc1Cl)c1cc(Br)ccc1NS(=O)(=O)c1ccc(C)cc1 (stereo unspecified)	Pf growth 48h 3.29µM, HCV inhibitor inconclusive, HCMV inh -69.7
CCc1ccc(OCC(=O)N(Cc2ccc(Cl)cc2)C2CCS(=O)(=O)C2)cc1 (stereo unspecified)	none (no result: Pf growth 48h, HCV inhibitor, Pf growth 96h)
Cc1cccn2c(=O)c(C(=O)N3CCN(c4ccc(Cl)cc4)CC3)cnc12	none (no result: Pf growth 48h, HCV inhibitor, Pf growth 96h)
CCCc1cc(C(N)=O)c(NC(=O)c2cc(C)on2)s1	HCV inhibitor inconclusive (no result: Pf growth 96h)
CS(=O)(=O)N(CC(=O)NCCSCc1c(F)cccc1Cl)c1ccc2c(c1)OCO2	Pf growth 48h 11.7µM, HCV inhibitor inconclusive
CC(C)CC(=O)Nc1ccccc1OCc1cc(=O)n2ccccc2n1	none (no result: Pf growth 48h, HCV inhibitor, Pf growth 96h)
CC(C)(C)NC(=O)c1ccc2c(c1)N(CC(=O)N1CCN(c3ccc(F)cc3)CC1)C(=O)C(C)(C)O2	Pf growth 48h 10µM (no result: Pf growth 96h)
COC(=O)C1=C(c2ccc(OC)c(OC)c2)C[C@@H]2CC[C@H]1N2C(=O)N1CCc2cc(OC)c(OC)cc2C1	Pf growth 48h inconclusive, Pf growth 96h inconclusive
COc1cc(C(=O)NC2CCCc3c2cnn3-c2ccccc2F)cc(OC)c1OC (stereo unspecified)	Pf growth 48h inconclusive, HCV inhibitor 8.91µM, Pf growth 96h 3.29µM, HCMV inh -62.2
O=C([O-])c1ccc(-[n+]2c(-c3ccccc3)cc(-c3ccccc3)cc2-c2ccccc2)cc1	Pf growth 48h inconclusive, Pf growth 96h inconclusive
